# Results: the supplement of paper PMC6555819
# Key:
# Assay in all cases: PBM binding z-score (relative to random genomic background probes); higher = stronger binding; sequences stand for … in GC…GCGATTGACAGCGTAGAATGAAGG
# [1] = system: RARb homodimer (NR concentration 270 nM)
# In short: (§1)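 The probes on custom Agilent 4×180K protein-binding microarrays were double-stranded, with 34-nt variable regions bearing direct-repeat seeds, single-nucleotide variants, half-site ablations and random human genomic background sequences. Incubation lasted 1 h with ligand-free nuclear receptor dimers in PBS pH 7.4, 2% milk, 0.02% Triton X-100, 1 mM DTT, 0.2 mg/mL BSA and 0.4 mg/ml salmon testes DNA. Antibodies against each partner (one per run) detected bound dimers, and fluorescence scans were regression-normalized. Binding z-scores take the random background probes as reference.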
# [2] = system: RARg:RXRa (NR concentration 270 nM, RXRa partner concentration 90 nM)
# In short: as §1
# [3] = system: RARg homodimer (NR concentration 270 nM)
# In short: as §1
# [4] = system: RXRa DBDmut IVT, anti-RXR (DBD mutation: RXRa K156A/R161A, NR concentration 90 nM)
# In short: as §1
# [5] = system: RXRa homodimer (NR concentration 180 nM)
# In short: as §1
# [6] = system: THRa:RXRa (NR concentration 90 nM, RXRa partner concentration 90 nM)
# In short: as §1
# [7] = system: THRa homodimer (NR concentration 90 nM)
# In short: as §1
# [8] = system: VDR homodimer (NR concentration 270 nM)
# In short: as §1
Sequence,PBM binding z-score [1],PBM binding z-score [2],PBM binding z-score [3],PBM binding z-score [4],PBM binding z-score [5],PBM binding z-score [6],PBM binding z-score [7],PBM binding z-score [8]
AGAATGAGGTTATTAAGATCAGCGAATTGCGGTC,0.651,1.02,0.64,1.95,1.43,2.07,0.43,0.913
AACACAGGGTCATCGTAGGCCAGAGTACGCACAG,3.59,5.74,5.13,3.79,6.58,4.5,1.69,3.84
CCAACTGGGCCACGAAAGGTCATTGATTCAGTGA,4.65,4.7,4.65,0.781,5.13,3.69,0.917,2.32
TCTAGTTGGTCACGGAGGTCACACTCGACGGGTA,4.42,4.61,4.99,1.2,4.54,3.59,2.56,2.99
ATATGTAGGTTATCGGGTCATTCGGTTTGCGCAT,2.88,3.2,2.3,1.52,3.53,3.28,2.94,4.19
CCTCCTGGGCCATTCAGAGGTCATTGATCATATG,4.15,4.79,3.13,0.494,4,3.3,1.39,3.92
ATATGTAGGTTATCTGGTCATTCAGTTTGCGCAT,1.34,1.39,1.15,1.08,1.46,0.737,0.562,1.07
ATCTCTAGGTAAGACTCAGTTCAGTCAAGAACGC,0.982,0.387,0.453,0.696,0.195,1.18,0.902,1.48
CAAACTAGGTCAAGGGTCAAAGTCGAGCCAACCA,4.7,7.41,6.13,2.47,8.6,4.36,1.45,3.15
CAGCCTAGGTCAGGGCCACTATAGGAGGAACGTT,2.67,3.08,3.7,0.123,1.84,2.19,0.516,-0.129
AGAAGGAGGTTACCAAAGATCAGGGAAACGCTTG,1.11,1.66,1.54,-0.25,2.27,1.73,0.244,0.128
CGAATTAGGTCATTGACAGGACAGTGAATAGTAA,2.68,4.6,4.22,2.69,2.53,3.33,1.54,1.22
TCTTGTAGATCAGCAGGTTAGGAAAGCTGGCCAA,0.063,-0.177,-0.406,0.591,0.165,0.0538,-0.496,-0.206
GATACAGGCTCAGCTAGAGGCCAGAGTATGGAAA,-0.469,-0.109,-0.0931,-0.906,-0.529,-1.13,-0.801,-0.924
CCCAGTTGGTCAGGAGGTCACACACCGGATATGA,4.41,4.87,4.25,-0.0617,4.6,3.52,2.63,2.66
ATATGTAGGTTAAGGGTCAGTCAGGTTGGTTCGC,3.81,4.01,3.14,1.4,4.19,2.78,1.68,2.75
CCTGCTAGGTTATGGTCAGCTAATCTACAGTATG,0.748,0.34,0.636,0.299,0.0468,0.383,-0.417,-0.337
ACGAGTTGGTCAGCTGAGGTCACACACAATTCGG,4.17,4.17,4.27,1.82,4,4.77,4.97,4.4
AGTCAACGTTCATCTAGGTAACGTAAGATATGCT,-0.148,0.363,0.744,-0.0413,0.0603,0.649,-0.132,-0.282
ACATGTAGGTTACATCCGGGTCATTCAGGCTATG,3.01,3.84,2.29,1.4,3,3.83,2.85,3.73
TCTTGTAGATCAATAGAGGTTCAGAAAGTGCGCT,0.168,0.234,0.116,0.728,0.478,0.501,-0.823,1.37
CGAACTAGGTCAAGGACAGTGATTCTCCGCACGC,3.36,3.83,4.62,1.49,2.77,3.42,2.19,0.466
CAAACTAGGTCACGAAAGGTCTAAGTCGAATGAC,3.98,5.04,5.84,1.6,4.23,4.1,1.73,0.873
CCTAGCAGGCCAGAGTCACTCAAGCATTTCGCTT,-0.596,-0.447,-0.706,-0.204,-0.442,-0.569,-0.769,-0.726
CGTCAAAGTACAAGGTAACGTAACAGAAAGCAGC,0.287,0.552,1.1,0.923,0.455,1.37,0.356,-0.157
CCTTACGGGTCAAGGTTCTAGCACGGGTGGTACG,3.2,4.78,4.47,0.551,4.96,2.39,0.0737,1.51
CAAACTAGGTCACGAAAGGTCGAAGTCGAATGAC,5,6.14,6.69,2.17,5.66,4.65,1.9,2.3
CCTGTTAGTTGACCATAAGGGCAACCGAAGCTCG,2.14,1.2,0.916,0.329,0.511,1.88,1.5,0.539
